Assay results taken from PubChem BioAssay (Tox21).
Results filed as inconclusive are left out. Where a call stands in place of a potency, no number is given. Active and inactive are the calls of the source. Calls come from the whole dose curve.

Assay: qHTS assay to identify small molecule agonists of the sonic hedgehog signaling (Shh) pathway (AID 1259368);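 note: NIH/3T3-derived 3T3Gli1-Luc cells carrying a stable Gli1-driven firefly luciferase reporter; nearly all actives have a fitted effect of over 15% in size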
Details: NIH/3T3 Gli1-Luc reporter, luciferase, 24 h; series mostly up to 92.4 µM
Method in brief: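 Stable NIH/3T3 Gli1-Luc reporter clone; 24 hr cpd exposure after a 4 hr settling period; luminescence endpoint.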
For `CC(C)C(=O)OCCOc1ccccc1`, the Potency was “inactive”. With `CC(C)(C)C1(CCc2ccc(Cl)cc2)CO1` (centres undefined) the Potency was “inactive”. For `OCC(CO)n1cnc(-c2ccc(F)cc2)c1-c1ccnc(Oc2ccccc2)n1`, the Potency was “inactive”. With `COc1cc(S(=O)(=O)Nc2ccccc2)c(OC)cc1N` the Potency was “inactive”. With `CC(=O)OCCC1CCCCC1` the Potency was “inactive”. With `CC(=O)NNC(C)=O` the Potency was “inactive”. For `CC(C)c1ccc(C#N)cc1`, the Potency was “inactive”. For `CC[C@H]1OC(=O)[C@H](C)[C@@H](O[C@H]2C[C@@](C)(OC)[C@@H](O)[C@H](C)O2)[C@H](C)[C@@H](O[C@@H]2O[C@H](C)C[C@H](N(C)C)[C@H]2O)[C@](C)(O)C[C@@H](C)CN(C)[C@H](C)[C@@H](O)[C@]1(C)O`, the Potency was “inactive”. With `CCN(CC)CC(=O)Nc1c(C)cccc1C(=O)OC` the Potency was “inactive”. For `C/C(C=O)=C\c1ccccc1`, the Potency was “inactive”. In the case of `CC(CO)(CO)C(=O)O`, the Potency is reported as “inactive”. With `O=P(O)(O)Oc1ccccc1` the Potency was “inactive”. In the case of `CCOCCC(=O)OCC`, the Potency is reported as “inactive”. For `ClC1=C(Cl)C1(Cl)Cl`, the Potency was “inactive”. With `O=C(c1ccccc1)C1CCC1` the Potency was “inactive”. In the case of `O=C(O)c1cccc(C[C@@H]2COc3ccc(OCc4nc5cc(F)ccc5s4)cc3[C@@H]2O)c1`, the Potency is reported as “inactive”. For `CCSC(=O)N(CC)CC`, the Potency was “inactive”. With `COC(OC)OC` the Potency was “inactive”. In the case of `O=C(NS(=O)(=O)/C=C/c1ccccc1)c1ccc(F)cc1Cl`, the Potency is reported as “inactive”. For `O=C(O)c1cccc(Oc2ccccc2)c1`, the Potency was “inactive”. With `COC(=O)c1sccc1S(N)(=O)=O` the Potency was “inactive”. With `CCOC(=O)C(C)O` (centres undefined) the Potency was “inactive”. In the case of `COC(=O)Nc1nc2ccc(C(=O)C3CC3)cc2[nH]1`, the Potency is reported as “inactive”. With `CC(C)(O)CCc1ccccc1` the Potency was “inactive”. For `C=C(C)C(=O)OCCC(F)(F)C(F)(F)C(F)(F)C(F)(F)C(F)(F)C(F)(F)F`, the Potency was “inactive”. In the case of `O=C(O)CO`, the Potency is reported as “inactive”. With `COc1ccc(-n2nc(C(F)F)cc2-c2ccc(S(C)=O)cc2)cc1` (centres undefined) the Potency was “inactive”. For `O=[N+]([O-])c1ccc2ncccc2c1`, the Potency was “inactive”. For `O=C(/C=C/c1ccc([N+](=O)[O-])cc1)c1ccccc1`, the Potency was “inactive”. For `COC(C)(C)OC`, the Potency was “inactive”. For `C=CCOC(=O)COCCC(C)C`, the Potency was “inactive”. With `NC(=O)c1ccccc1[N+](=O)[O-]` the Potency was “inactive”. For `CCC(CO)(CO)[N+](=O)[O-]`, the Potency was “inactive”. With `CC(C)OC(=O)c1ccccc1C(=O)OC(C)C` the Potency was “inactive”. In the case of `Cc1ccc(N(CCO)CCO)cc1`, the Potency is reported as “inactive”. For `CCOc1ncc(F)c(=O)[nH]1`, the Potency was “inactive”. In the case of `FC(F)(F)C(F)(F)C(F)(F)C(F)(F)CCI`, the Potency is reported as “inactive”. For `CC(C)c1ccc(C(=O)N=C(N)N)cc1S(C)(=O)=O`, the Potency was “inactive”. For `CC(C)(C)CCCCCCOC(=O)c1ccccc1C(=O)OCCCCCCC(C)(C)C`, the Potency was “inactive”.

Assay: qHTS assay to identify small molecule antagonists of the sonic hedgehog signaling (Shh) pathway (AID 1259369); note: nearly all actives have a fitted effect of over 45% in size; note: potency is the fitted concentration of half-maximal effect
Details: NIH/3T3 Gli1-Luc reporter, Shh antagonist, luminescence 24 h; series mostly up to 92.4 µM
Method in brief: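 Gli1 transcriptional reporter (firefly Luc) in NIH/3T3 background, conditioned-medium activated. 24hr exposure, luminescence endpoint.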
In the case of `CC(C)C(=O)OCCOc1ccccc1`, the Potency is reported as “inactive”. In the case of `CC(C)(C)C1(CCc2ccc(Cl)cc2)CO1` (centres undefined), the Potency is reported as “inactive”. For `COc1cc(S(=O)(=O)Nc2ccccc2)c(OC)cc1N`, the Potency was “inactive”. In the case of `CC(=O)OCCC1CCCCC1`, the Potency is reported as “inactive”. With `CC(=O)NNC(C)=O` the Potency was “inactive”. With `CC(C)c1ccc(C#N)cc1` the Potency was “inactive”. With `CCN(CC)CC(=O)Nc1c(C)cccc1C(=O)OC` the Potency was “inactive”. With `C/C(C=O)=C\c1ccccc1` the Potency was “inactive”. With `CC(CO)(CO)C(=O)O` the Potency was “inactive”. With `CCOCCC(=O)OCC` the Potency was “inactive”. For `ClC1=C(Cl)C1(Cl)Cl`, the Potency was “inactive”. For `O=C(c1ccccc1)C1CCC1`, the Potency was “inactive”. In the case of `O=C(O)c1cccc(C[C@@H]2COc3ccc(OCc4nc5cc(F)ccc5s4)cc3[C@@H]2O)c1`, the Potency is reported as “inactive”. With `CCSC(=O)N(CC)CC` the Potency was “inactive”. With `COC(OC)OC` the Potency was “inactive”. In the case of `O=C(NS(=O)(=O)/C=C/c1ccccc1)c1ccc(F)cc1Cl`, the Potency is reported as “inactive”. For `O=C(O)c1cccc(Oc2ccccc2)c1`, the Potency was “inactive”. For `COC(=O)c1sccc1S(N)(=O)=O`, the Potency was “inactive”. For `CCOC(=O)C(C)O` (centres undefined), the Potency was “inactive”. In the case of `COC(=O)Nc1nc2ccc(C(=O)C3CC3)cc2[nH]1`, the Potency is reported as “inactive”. With `CC(C)(O)CCc1ccccc1` the Potency was “inactive”. For `C=C(C)C(=O)OCCC(F)(F)C(F)(F)C(F)(F)C(F)(F)C(F)(F)C(F)(F)F`, the Potency was “inactive”. For `O=C(O)CO`, the Potency was “inactive”. With `COc1ccc(-n2nc(C(F)F)cc2-c2ccc(S(C)=O)cc2)cc1` (centres undefined) the Potency was 1090 nM (active). In the case of `O=[N+]([O-])c1ccc2ncccc2c1`, the Potency is reported as “inactive”. With `COC(C)(C)OC` the Potency was “inactive”. In the case of `C=CCOC(=O)COCCC(C)C`, the Potency is reported as “inactive”. For `NC(=O)c1ccccc1[N+](=O)[O-]`, the Potency was “inactive”. For `CCC(CO)(CO)[N+](=O)[O-]`, the Potency was “inactive”. With `CC(C)OC(=O)c1ccccc1C(=O)OC(C)C` the Potency was “inactive”. In the case of `Cc1ccc(N(CCO)CCO)cc1`, the Potency is reported as “inactive”. In the case of `CCOc1ncc(F)c(=O)[nH]1`, the Potency is reported as “inactive”. In the case of `FC(F)(F)C(F)(F)C(F)(F)C(F)(F)CCI`, the Potency is reported as “inactive”. In the case of `CC(C)c1ccc(C(=O)N=C(N)N)cc1S(C)(=O)=O`, the Potency is reported as “inactive”. With `CC(C)(C)CCCCCCOC(=O)c1ccccc1C(=O)OCCCCCCC(C)(C)C` the Potency was “inactive”.
